# Test results as given in the supplement of paper PMC8728848.
# Only a selection was taken, and the strongest signals are over-represented in it overall.
# How the values were obtained:
# Test in all cases: glycan array binding signal (z-score within array); higher = stronger binding
# Conditions in all cases: glycan notation: IUPAC condensed, linker removed
# [1] = target: Fuc(a1-2)Gal(b1-3)GalNAc(a1-3)[Fuc(a1-2)]Gal(b1-4)GlcNAc
# Summary of the method: (§1)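 Glycan array data came from 3228 arrays in the Consortium for Functional Glycomics database, and only arrays with an available protein sequence were kept. Glycan names were put into IUPAC-condensed notation, and columns mapping to the same glycan were averaged. The binding signal is a within-array Z-score, averaged across arrays of one protein sequence run at different concentrations or buffers and across linkers. A negative Z-score can be read as non-binding.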
# [2] = target: Fuc(a1-2)Gal(b1-3)GalNAc(b1-3)Gal(a1-4)Gal(b1-4)Glc
# Summary of the method: as §1
# [3] = target: Fuc(a1-2)Gal(b1-3)GalNAc(b1-4)[Neu5Ac(a2-3)]Gal(b1-4)Glc
# Summary of the method: as §1
# [4] = target: Fuc(a1-2)Gal(b1-3)GlcNAc(b1-3)[Fuc(a1-2)Gal(b1-3)GlcNAc(b1-6)]GalNAc
# Summary of the method: as §1
# Fuc(a1-2)Gal(b1-4)Glc6S = target: Fuc(a1-2)Gal(b1-4)Glc6S
# Summary of the method: as §1
# Fuc(a1-2)Gal6S(b1-4)Glc = target: Fuc(a1-2)Gal6S(b1-4)Glc
# Summary of the method: as §1
# [5] = target: Fuc(a1-2)[Gal(a1-3)]Gal(b1-3)GalNAc
# Summary of the method: as §1
# [6] = target: Fuc(a1-2)[Gal(a1-3)]Gal(b1-4)GlcNAc(b1-3)[Fuc(a1-2)[Gal(a1-3)]Gal(b1-4)GlcNAc(b1-6)]GalNAc
# Summary of the method: as §1
# [7] = target: Fuc(a1-2)[Gal(a1-4)]Gal(b1-4)GlcNAc
# Summary of the method: as §1
# [8] = target: Fuc(a1-2)[GalNAc(a1-3)]Gal(b1-4)GlcNAc(b1-2)Man(a1-3)[Fuc(a1-2)[GalNAc(a1-3)]Gal(b1-4)GlcNAc(b1-2)Man(a1-6)]Man(b1-4)GlcNAc(b1-4)GlcNAc
# Summary of the method: as §1
# [9] = target: Fuc(a1-2)[GalNAc(a1-3)]Gal(b1-4)GlcNAc(b1-3)Gal(b1-4)GlcNAc(b1-3)Gal(b1-4)GlcNAc
# Summary of the method: as §1
# [10] = target: Gal(a1-3)[Gal(a1-4)]Gal(b1-4)GlcNAc
# Summary of the method: as §1
# [11] = target: Gal(b1-3)GlcNAc(a1-6)Gal(b1-4)GlcNAc
# Summary of the method: as §1
# Gal(b1-3)GlcNAc6S = target: Gal(b1-3)GlcNAc6S
# Summary of the method: as §1
# [12] = target: Gal(b1-3)[Neu5Ac(a2-6)]GlcNAc(b1-4)Gal(b1-4)Glc
# Summary of the method: as §1
# [13] = target: Gal(b1-3)[Neu5Ac(b2-6)]GalNAc
# Summary of the method: as §1
# Gal(b1-4)Glc6S = target: Gal(b1-4)Glc6S
# Summary of the method: as §1
# [14] = target: Gal(b1-4)GlcNAc(b1-2)Man(a1-3)Man(b1-4)GlcNAc(b1-4)GlcNAc
# Summary of the method: as §1
# [15] = target: Gal(b1-4)GlcNAc(b1-2)[Gal(b1-4)GlcNAc(b1-6)]Man(a1-6)[Gal(b1-4)GlcNAc(b1-2)Man(a1-3)]Man(b1-4)GlcNAc(b1-4)[Fuc(a1-6)]GlcNAc
# Summary of the method: as §1
# [16] = target: Gal(b1-4)GlcNAc(b1-2)[Gal(b1-4)GlcNAc(b1-6)]Man(a1-6)[GlcNAc(b1-4)][Gal(b1-4)GlcNAc(b1-2)Man(a1-3)]Man(b1-4)GlcNAc(b1-4)GlcNAc
# Summary of the method: as §1
# [17] = target: Gal(b1-4)GlcNAc(b1-3)Gal(b1-4)GlcNAc(b1-3)[Gal(b1-4)GlcNAc(b1-3)Gal(b1-4)GlcNAc(b1-6)]GalNAc
# Summary of the method: as §1
# [18] = target: Gal(b1-4)GlcNAc(b1-3)Gal(b1-4)GlcNAc(b1-6)[Gal(b1-3)]GalNAc
# Summary of the method: as §1
# [19] = target: Gal(b1-4)GlcNAc(b1-3)GalNAc
# Summary of the method: as §1
# Gal6S(b1-4)Glc6S = target: Gal6S(b1-4)Glc6S
# Summary of the method: as §1
# GalNAc(b1-4)GlcNAc = target: GalNAc(b1-4)GlcNAc
# Summary of the method: as §1
# Glc(b1-4)Glc = target: Glc(b1-4)Glc
# Summary of the method: as §1
# [20] = target: GlcNAc(a1-4)Gal(b1-3)GlcNAc
# Summary of the method: as §1
# [21] = target: GlcNAc(b1-2)[GlcNAc(b1-6)]Man(a1-6)[GlcNAc(b1-4)][GlcNAc(b1-2)Man(a1-3)]Man(b1-4)GlcNAc(b1-4)GlcNAc
# Summary of the method: as §1
# [22] = target: GlcNAc(b1-3)Gal(b1-4)GlcNAc(b1-6)[Gal(b1-3)]GalNAc
# Summary of the method: as §1
# [23] = target: GlcNAc(b1-3)[GlcNAc(b1-6)]Gal(b1-4)GlcNAc
# Summary of the method: as §1
binder,measurement,setting,value
PX14404-bvu-534-26-534 (Bacteroides vulgatus) (protein) EDPRGKLTPENFFSTQDELNMSIYALYQKVNLSQVYTNMQLPQWQGDDITTNPGSNKQPAAEMDKFAAANNNKGVKDAWNMHYAIVKAANLIIQGASKTPTTQDEINIALGQAKFWRAYAYFTLVRLWGPLPMNLDNVNDDYTKPLSPVEEVYGHIVQDLTEAEAVLPTGYSGSPRFLNGVNVYVTRQAAKSTLAAVYMAMAGWPMNKTEYYAKAAEKAKEVIEGVNRGEYEYKLDKDYKDVYAMSNNYNNETVLGINYSPFVDWAQDSELTSCNQFESLGGWGDAWGEIRFWKEFPDGPRKDATYDPKIRLKDGTLVDWWELKEDGTPVVPEHHPMFSIFSVNWDPASKVNTSAPYDYTKPASQNMCNDHRHRIIRYSEVLLWYAEAKARTGQTDELAFKCLNDVRERAGLEPLTGLSADDLAEAAYKEHGWEVAGYWVALVTRRADQFRMNRLKDTFKERAENTAVEVADGILVKESVEYTNRTWSDNLMYLPYPDMDSQKNPNLVR,glycan array binding signal (z-score),[1],-0.799
same,glycan array binding signal (z-score),[2],0.314
same,glycan array binding signal (z-score),[3],-0.348
same,glycan array binding signal (z-score),[4],2.03
same,glycan array binding signal (z-score),Fuc(a1-2)Gal(b1-4)Glc6S,2.24
same,glycan array binding signal (z-score),Fuc(a1-2)Gal6S(b1-4)Glc,2.73
same,glycan array binding signal (z-score),[5],0.15
same,glycan array binding signal (z-score),[6],0.311
same,glycan array binding signal (z-score),[7],0.074
same,glycan array binding signal (z-score),[8],0.042
same,glycan array binding signal (z-score),[9],-0.561
same,glycan array binding signal (z-score),[10],3.57
same,glycan array binding signal (z-score),[11],-0.215
same,glycan array binding signal (z-score),Gal(b1-3)GlcNAc6S,-0.497
same,glycan array binding signal (z-score),[12],0.099
same,glycan array binding signal (z-score),[13],-1.21
same,glycan array binding signal (z-score),Gal(b1-4)Glc6S,0.084
same,glycan array binding signal (z-score),[14],-0.296
same,glycan array binding signal (z-score),[15],-0.583
same,glycan array binding signal (z-score),[16],-0.45
same,glycan array binding signal (z-score),[17],-0.105
same,glycan array binding signal (z-score),[18],4.7
same,glycan array binding signal (z-score),[19],-0.885
same,glycan array binding signal (z-score),Gal6S(b1-4)Glc6S,3.4
same,glycan array binding signal (z-score),GalNAc(b1-4)GlcNAc,-0.29
same,glycan array binding signal (z-score),Glc(b1-4)Glc,-0.903
same,glycan array binding signal (z-score),[20],0.178
same,glycan array binding signal (z-score),[21],-1.21
same,glycan array binding signal (z-score),[22],-0.575
same,glycan array binding signal (z-score),[23],-0.97
